The source of these data is article PMC5540273 (PLoS ONE, 2017).
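Further: KINOMEscan kinase panel screen.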

The first test deals with PHKG2. To be noted: concentration: 1 μM,replicates: in singlicate; n = 1.
In the case of `CCn1c(-c2nonc2N)nc2c(C#CC(C)(C)O)nc(OCCN)cc21.Cl.Cl` [GSK902056], the “%Inh” value was 0%.
On the same count and under the same terms, then `COc1ccc(C[C@@H](CN)NC(=O)c2cc(Br)c(-c3ccnc4[nH]ccc34)s2)cc1.Cl.Cl` [GSK1389063], with 24%.
Still for that read-out and setting: then `Cc1ccc2c(-c3ccncc3)c(-c3ccc(F)cc3)nn2c1.Cl` [GW461484], with 0%.
The same measure, in the same setting: then `Cl.Cl.NC[C@H](Cc1ccc(C(F)(F)F)cc1)NC(=O)c1cc(Br)c(-c2ccnc3[nH]ccc23)s1` [GSK1487252], with 0%; and `O=C(NCCCN1CCOC1=O)c1cnc(NCc2cc(Cl)ccc2Cl)nc1NC1CCCC1`, with 13%.
For `C=CC(=O)Nc1cc2c(Nc3ccc(F)c(Cl)c3)ncnc2cc1OCCCN1CCOCC1` [GW781483], the “%Inh” value worked out at 0%.
On the same count and under the same terms, then `NC(=O)c1cc(-c2ccccc2)cc2c(C3CCNCC3)c[nH]c12` [GSK301362], with 0%.
For `C[C@@H]1CCN(C(=O)CC#N)C[C@@H]1N(C)c1ncnc2[nH]ccc12`, the “%Inh” value is reported as 13%.
The same measure, in the same setting: then `Cc1occc1-c1nc(N)c(OC[C@@H](N)Cc2c[nH]c3ccccc23)cc1-c1cc2c(C)n[nH]c2cn1` [GSK1660450], with 11%; and `C[C@H]1Oc2cc(cnc2N)-c2c(nn(C)c2C#N)CN(C)C(=O)c2ccc(F)cc21`, with 100%.
Same read-out and setting: for `CN(C)CC(O)COc1ccc(Nc2nccc(-c3cnn4nc(N5CCOCC5)ccc34)n2)cc1` (stereo not drawn) [GW767488] the value was 81%; for `CCN(CC)CCCCNc1ncc2cc(-c3c(Cl)cccc3Cl)c(NC(=O)NC(C)(C)C)nc2n1`, 0%.
On the same count and under the same terms, for `Cl.Cl.NC[C@H](CC1CCCCC1)NC(=O)c1cc(Br)c(-c2ccnc3[nH]ccc23)s1` [GSK1581427] the value was 19%.
In the case of `CN(C)CCOc1ccc(-c2cc(-c3c[nH]nc3-c3ccccn3)ccn2)cc1` [GW835314], the “%Inh” value was 0%.
On the same count and under the same terms, then `CNC(=O)c1ccccc1Sc1ccc2c(/C=C/c3ccccn3)n[nH]c2c1`, with 0%.
Consider `O=C(NCCNc1ccnc(NCc2ccc(F)cc2)n1)c1cc2ccccc2s1` [GSK1379944], for which the “%Inh” value was 0%.
Same read-out and setting: then `Cc1cc2cn[nH]c2cc1-c1cccc2c(N)c(C(N)=O)nnc12`, with 0%.
Take `CC(C)N1C(=O)Cc2cc(Nc3ncc(C(F)(F)F)c(NCc4cccc(S(C)(=O)=O)c4)n3)ccc21`: the “%Inh” value was found to be 26%.
Still for that read-out and setting: for `Cl.Oc1cc(-c2nc(-c3ccccc3)[nH]c2-c2ccncc2)ccc1Cl` [SB-386023] the value was 0%; for `CC(C)Nc1cc(-c2ccc3c(N)n[nH]c3c2)nc(N)n1` [GSK2221681], 0%; for `Cc1ccc(-n2nc(C(C)(C)C)cc2NC(=O)Nc2ccc(OCCN3CCOCC3)c3ccccc23)cc1` [GW839464], 8%.
Still for that read-out and setting: for `C[C@@H](Oc1cc(-c2cnn(C3CCNCC3)c2)cnc1N)c1c(Cl)ccc(F)c1Cl` the value was 7%; for `Cc1n[nH]c2ccc(-c3cc(OC[C@@H](N)Cc4ccccc4)cnc3-c3ccoc3)cc12.O=C(O)C(F)(F)F.O=C(O)C(F)(F)F` [GSK507358], 0%; for `CCN(CC)CCOc1ccc(Nc2ncc3cc(-c4c(Cl)cccc4Cl)c(=O)n(C)c3n2)cc1` [SB-601273], 30%.
Same read-out and setting: for `Cl.Cl.Nc1nc(-c2ccc3c(N)n[nH]c3c2)cc(N2CCCC(NC(=O)c3ccccc3)C2)n1` (stereo not drawn) [GSK2286775] the value was 0%; for `Cc1cc(C(=O)Nc2ccc(Oc3ccc4nc(NC(=O)C5CC5)cn4n3)cc2)nn1-c1ccccc1`, 0%; for `Nc1nc(Nc2ccccc2)cc(-c2ccc3c(N)n[nH]c3c2)n1` [GSK2225749], 0%.

In a further test the test system is PIK3C2B. Particulars: concentration: 1 μM,replicates: in singlicate; n = 1.
For the compound `CCn1c(-c2nonc2N)nc2c(C#CC(C)(C)O)nc(OCCN)cc21.Cl.Cl` [GSK902056], the “%Inh” value is reported as 0%.
Same read-out and setting: then `COc1ccc(C[C@@H](CN)NC(=O)c2cc(Br)c(-c3ccnc4[nH]ccc34)s2)cc1.Cl.Cl` [GSK1389063], with 0%; and `Cc1ccc2c(-c3ccncc3)c(-c3ccc(F)cc3)nn2c1.Cl` [GW461484], with 0%; and `Cl.Cl.NC[C@H](Cc1ccc(C(F)(F)F)cc1)NC(=O)c1cc(Br)c(-c2ccnc3[nH]ccc23)s1` [GSK1487252], with 0%.
Still for that read-out and setting: for `O=C(NCCCN1CCOC1=O)c1cnc(NCc2cc(Cl)ccc2Cl)nc1NC1CCCC1` the value was 4%; for `C=CC(=O)Nc1cc2c(Nc3ccc(F)c(Cl)c3)ncnc2cc1OCCCN1CCOCC1` [GW781483], 2%; for `NC(=O)c1cc(-c2ccccc2)cc2c(C3CCNCC3)c[nH]c12` [GSK301362], 0%.
The same measure, in the same setting: for `C[C@@H]1CCN(C(=O)CC#N)C[C@@H]1N(C)c1ncnc2[nH]ccc12` the value was 0%.
In the case of `Cc1occc1-c1nc(N)c(OC[C@@H](N)Cc2c[nH]c3ccccc23)cc1-c1cc2c(C)n[nH]c2cn1` [GSK1660450], the “%Inh” value is 0%.
On the same count and under the same terms, for `C[C@H]1Oc2cc(cnc2N)-c2c(nn(C)c2C#N)CN(C)C(=O)c2ccc(F)cc21` the value was 0%; for `CN(C)CC(O)COc1ccc(Nc2nccc(-c3cnn4nc(N5CCOCC5)ccc34)n2)cc1` (stereo not drawn) [GW767488], 43%; for `CCN(CC)CCCCNc1ncc2cc(-c3c(Cl)cccc3Cl)c(NC(=O)NC(C)(C)C)nc2n1`, 27%.
`Cl.Cl.NC[C@H](CC1CCCCC1)NC(=O)c1cc(Br)c(-c2ccnc3[nH]ccc23)s1` [GSK1581427]: the “%Inh” value is 0%.
Turning to `CN(C)CCOc1ccc(-c2cc(-c3c[nH]nc3-c3ccccn3)ccn2)cc1` [GW835314], the “%Inh” value came out at 0%.
Still for that read-out and setting: for `CNC(=O)c1ccccc1Sc1ccc2c(/C=C/c3ccccn3)n[nH]c2c1` the value was 0%; for `O=C(NCCNc1ccnc(NCc2ccc(F)cc2)n1)c1cc2ccccc2s1` [GSK1379944], 0%.
The same measure, in the same setting: then `Cc1cc2cn[nH]c2cc1-c1cccc2c(N)c(C(N)=O)nnc12`, with 0%; and `CC(C)N1C(=O)Cc2cc(Nc3ncc(C(F)(F)F)c(NCc4cccc(S(C)(=O)=O)c4)n3)ccc21`, with 3%; and `Cl.Oc1cc(-c2nc(-c3ccccc3)[nH]c2-c2ccncc2)ccc1Cl` [SB-386023], with 7%.
On the same count and under the same terms, for `CC(C)Nc1cc(-c2ccc3c(N)n[nH]c3c2)nc(N)n1` [GSK2221681] the value was 0%; for `Cc1ccc(-n2nc(C(C)(C)C)cc2NC(=O)Nc2ccc(OCCN3CCOCC3)c3ccccc23)cc1` [GW839464], 0%.
As to `C[C@@H](Oc1cc(-c2cnn(C3CCNCC3)c2)cnc1N)c1c(Cl)ccc(F)c1Cl`, the “%Inh” value came out at 10%.
Same read-out and setting: then `Cc1n[nH]c2ccc(-c3cc(OC[C@@H](N)Cc4ccccc4)cnc3-c3ccoc3)cc12.O=C(O)C(F)(F)F.O=C(O)C(F)(F)F` [GSK507358], with 0%; and `CCN(CC)CCOc1ccc(Nc2ncc3cc(-c4c(Cl)cccc4Cl)c(=O)n(C)c3n2)cc1` [SB-601273], with 85%.
For `Cl.Cl.Nc1nc(-c2ccc3c(N)n[nH]c3c2)cc(N2CCCC(NC(=O)c3ccccc3)C2)n1` (stereo not drawn) [GSK2286775], the “%Inh” value is 14%.
Same read-out and setting: then `Cc1cc(C(=O)Nc2ccc(Oc3ccc4nc(NC(=O)C5CC5)cn4n3)cc2)nn1-c1ccccc1`, with 0%; and `Nc1nc(Nc2ccccc2)cc(-c2ccc3c(N)n[nH]c3c2)n1` [GSK2225749], with 2%.
